Measured values taken from ChEMBL document CHEMBL3988442, “University of Dundee, Small-Polar-MMV Screening Library” (2021).
About 1,000 (1.4%) of roughly 69,000 compounds showed an effect of 50% or more. This is one part of a sample in which strong results are shown more often than they occur.

System: Leishmania donovani
Experiment: Leishmania intramacrophage assay
Assay type: functional, organism-based
Design: scale not given: in the data most compounds retested in dose-response had high values

For `COC(=O)c1ccc(OC)c(OC23CCCN(CC2)C3)c1` (stereo unspecified), the “Percent Effect” value (30.3 µM, […]) was -2.222%.
`COc1ccc(SCC2CNc3nc4ccccc4c(=O)n32)cc1` (stereo unspecified) was tested, and the “Percent Effect” value (30.3 µM, […]) was 24.33%.
In the case of `O=C(NCCNc1ccc(C(F)(F)F)cn1)c1ccc(F)cc1Cl`, the “Percent Effect” value (30 µM) is reported as 35.81%.
With `Cc1nccn1CCC1CCCCN1Cc1ccncc1` (stereo unspecified) the “Percent Effect” value (30 µM, 30.03 µM) was 14.55%.
For `Cc1nccn1CCC1CCCCN1Cc1ccc(O)cc1Cl` (stereo unspecified), the “Percent Effect” value (30.3 µM, […]) was 62.65%.
For `Cc1cc2c(cc1CN1CCCCC1CCn1ccnc1C)OCO2` (stereo unspecified), the “Percent Effect” value (30.3 µM, […]) was 16.68%.
With `COc1ccccc1CCN1CCCC(CN(C)Cc2c[nH]c(C)n2)C1` (stereo unspecified) the “Percent Effect” value (30.3 µM, […]) was 23.77%.
`COc1ccc(CCN2CCCC(CN(C)Cc3ccc(C)o3)C2)cc1` (stereo unspecified) was tested, and the “Percent Effect” value (30 µM, 30.03 µM) was 48.36%.
For `COc1ccccc1CCN1CCCC(CN(C)Cc2ccc(C)o2)C1` (stereo unspecified), the “Percent Effect” value (30.3 µM, […]) was 51.06%.
In the case of `CN(C)S(=O)(=O)N1CCC(Oc2ccc(C#N)cc2)CC1`, the “Percent Effect” value (30 µM, 30.03 µM) is reported as 23.32%.
For `COCCNC(=O)CCn1ncc2c(Cl)cccc21`, the “Percent Effect” value (30.3 µM, […]) was -81.24%.
In the case of `CN(C)CCNC(=O)CCn1ncc2c(Cl)cccc21`, the “Percent Effect” value (30.3 µM, […]) is reported as 55.96%.
With `CN(C)C(=O)CNC(=O)CCn1ncc2c(Cl)cccc21` the “Percent Effect” value (30 µM, 30.03 µM) was 13.94%.
`CCN(CC)CC(=O)NCc1cccnc1-n1cnc2ccccc21` was tested, and the “Percent Effect” value (30.3 µM, […]) was 12.53%.
In the case of `Cc1nc(CNc2ccc(C(=O)NCc3ccco3)cc2C)no1`, the “Percent Effect” value (30.3 µM, […]) is reported as 3.169%.
In the case of `COc1cc(N2CC[C@H](O)[C@@H]2Cc2ccccc2)ncn1`, the “Percent Effect” value (30.3 µM, […]) is reported as 33.09%.
`COc1cc(N2CC[C@@H](O)[C@@H]2Cc2ccccc2)ncn1` was tested, and the “Percent Effect” value (30.3 µM, […]) was 51.86%.
With `COc1cc(N2CC[C@H](O)[C@@H]2Cc2cccnc2)ncn1` the “Percent Effect” value (30.3 µM, […]) was 5.968%.
`Cc1cc(C(=O)N2CC[C@@]3(C[C@@H](NS(C)(=O)=O)CCO3)C2)no1` was tested, and the “Percent Effect” value (30.3 µM, […]) was 13.02%.
In the case of `O=C(CCn1cncn1)NCCOc1cccc(Cl)c1`, the “Percent Effect” value (30.3 µM, […]) is reported as -12.3%.
With `Cc1c(C(C)NC2CCN(C(C)C)CC2)cnn1-c1ccc(F)cc1F` (stereo unspecified) the “Percent Effect” value (30.3 µM, […]) was 61.65%.
For `CC(=O)N1CCC(NC(C)c2cnn(-c3ccc(F)cc3F)c2C)CC1` (stereo unspecified), the “Percent Effect” value (30.3 µM, […]) was 3.786%.
With `Cc1c(C(C)NC2CCCC2)cnn1-c1ccc(F)cc1F` (stereo unspecified) the “Percent Effect” value (30.3 µM, […]) was 6.771%.
For `CCN(CCOC)C(=O)c1ccc2c(c1)nc(N1CC[C@H](O)C1)n2C`, the “Percent Effect” value (30.3 µM, […]) was 20.98%.
In the case of `COc1c(CNCc2ccc3c(c2)OCCO3)c(C(C)C)nn1C`, the “Percent Effect” value (30 µM) is reported as -2.541%.
`CCc1nc(C)c(CN2CCN(c3ncnc4c(C)csc34)CC2)[nH]1` was tested, and the “Percent Effect” value (30.3 µM, […]) was 24.01%.
`CCc1nc(C)c(CN2CCN(c3ncnc4scc(C)c34)CC2)[nH]1` was tested, and the “Percent Effect” value (30.3 µM, […]) was -3.854%.
In the case of `Cc1n[nH]c(CN2CCN(c3ncnc4scc(C)c34)CC2)c1Cl`, the “Percent Effect” value (30.3 µM, […]) is reported as 71.39%.
With `Cc1ccccc1CCNC(=O)C1CC(=O)N(CC(F)(F)F)C1` (stereo unspecified) the “Percent Effect” value (30 µM, 30.03 µM) was 9.865%.
`O=C(NCCn1ccnc1)N1CCCC1c1ccc2c(c1)OCCO2` (stereo unspecified) was tested, and the “Percent Effect” value (30 µM) was 14.25%.
`CC(C)(C(=O)NCc1n[nH]c(=O)[nH]1)c1ccc(F)cc1` was tested, and the “Percent Effect” value (30.3 µM, […]) was 17.25%.
In the case of `Cc1cc(=O)n2nc(Oc3ccc(F)c(F)c3)sc2n1`, the “Percent Effect” value (30.3 µM, […]) is reported as -0.08982%.
`Cc1cc(=O)n2nc(Oc3ccc(Cl)c(C)c3)sc2n1` was tested, and the “Percent Effect” value (30.3 µM, […]) was 74.91%.
`Cc1cc(=O)n2nc(Oc3cc(Cl)cc(Cl)c3)sc2n1` was tested, and the “Percent Effect” value (30.3 µM, […]) was -38.32%.
In the case of `COC(=O)NC1(C(=O)NCc2ccc(-c3ccn[nH]3)cc2)CCCC1`, the “Percent Effect” value (30.3 µM, […]) is reported as 3.496%.
With `CNC(=O)c1sccc1N(C)S(=O)(=O)c1ccc(Cl)cc1` the “Percent Effect” value (30.3 µM, […]) was 77.15%.
In the case of `CCNC(=O)c1sccc1N(C)S(=O)(=O)c1ccc(Cl)cc1`, the “Percent Effect” value (30.3 µM, […]) is reported as 2.943%.
In the case of `CC(C)NC(=O)c1sccc1N(C)S(=O)(=O)c1ccc(Cl)cc1`, the “Percent Effect” value (30 µM, 30.03 µM) is reported as 7.242%.
With `Cc1ccc(C(=O)NCC(C)CN2CCCC2=O)c(=O)[nH]1` (stereo unspecified) the “Percent Effect” value (30.3 µM, […]) was 59.27%.
With `Cc1ccc(C(=O)NC(CN2CCCC2=O)c2ccccc2)c(=O)[nH]1` (stereo unspecified) the “Percent Effect” value (30 µM, 30.03 µM) was -14.78%.
For `Cc1ccc(C(=O)NC(C)CN2CCCC2=O)c(=O)[nH]1` (stereo unspecified), the “Percent Effect” value (30 µM, 30.03 µM) was 6.193%.
With `Nc1nc(N)c2c(n1)OC1(CCCN(Cc3nccs3)CC1)C2` (stereo unspecified) the “Percent Effect” value (30.3 µM, […]) was 27.22%.
With `Cc1nonc1CN(C)c1nc(-c2ccco2)nc2c1CCN(C)CC2` the “Percent Effect” value (30.3 µM, […]) was 55.96%.
For `Cc1noc(CN(C)c2nc(-c3ccco3)nc3c2CCN(C)CC3)n1`, the “Percent Effect” value (30.3 µM, […]) was -34.19%.
`Cc1cc(CN(C)c2nc(-c3ccco3)nc3c2CCN(C)CC3)on1` was tested, and the “Percent Effect” value (30.3 µM, […]) was -83.89%.
In the case of `Cc1cccc(CN2C(=O)CO[C@@H]3CN(Cc4cnn(C)c4)C[C@H]32)c1.O=C(O)C(F)(F)F.O=C(O)C(F)(F)F`, the “Percent Effect” value (30.3 µM, […]) is reported as 15.94%.
In the case of `CC(C)(C)CNC(=O)c1ccc(C(=O)O)nc1`, the “Percent Effect” value (30.3 µM, […]) is reported as 60.75%.
With `CC(C)(C)CNC(=O)c1ccc(C(=O)O)cn1` the “Percent Effect” value (30.3 µM, […]) was -11.9%.
For `CC(C)(C)CNC(=O)c1ccc(C(=O)O)cc1`, the “Percent Effect” value (30.3 µM, […]) was 40.51%.
For `Cc1ccc(-c2ncc(CN3CCOC(c4ccco4)C3)s2)o1` (stereo unspecified), the “Percent Effect” value (30.3 µM, […]) was -6.468%.
`COC(=O)CCCN(C)C(c1cccnc1)c1ccc(F)cc1F` (stereo unspecified) was tested, and the “Percent Effect” value (30.3 µM, […]) was 21.57%.
`CC(C)N1CC(c2ncc(-c3ccc4c(c3)OCCO4)[nH]2)CC1=O` (stereo unspecified) was tested, and the “Percent Effect” value (30.3 µM, […]) was 26.45%.
With `COc1ccccc1CCN[C@@H]1c2ccccc2C2(CCNCC2)[C@H]1O` the “Percent Effect” value (30.3 µM, […]) was 35.47%.
With `Cc1ccc(CCN[C@@H]2c3ccccc3C3(CCNCC3)[C@H]2O)s1` the “Percent Effect” value (30.3 µM, […]) was 84.2%.
`O[C@H]1[C@H](NCCc2ccccn2)c2ccccc2C12CCNCC2` was tested, and the “Percent Effect” value (30.3 µM, […]) was -16.64%.
`CNC(=O)[C@@H]1C[C@H]2CN(Cc3csc(C)n3)C[C@H]2N1C(C)C.O=C(O)C(F)(F)F.O=C(O)C(F)(F)F` was tested, and the “Percent Effect” value (30.3 µM, […]) was 29.27%.
For `CC(C)N1Cc2cccc(NCC(=O)N(C)C)c2C1`, the “Percent Effect” value (30.3 µM, […]) was 62.8%.
For `CC(C)C(C)N1Cc2cccc(NCC(=O)N(C)C)c2C1` (stereo unspecified), the “Percent Effect” value (30.3 µM, […]) was 29.96%.
With `CC(C)N1Cc2cccc(NCC(=O)N(C)C3CCCCC3)c2C1` the “Percent Effect” value (30.3 µM, […]) was 17.74%.
In the case of `Cc1cc(NC(=O)NCC2COc3ccccc3C2)no1` (stereo unspecified), the “Percent Effect” value (30 µM) is reported as -28.91%.
`Fc1ccc(CN2CCO[C@H]3[C@H](OCc4ccncc4)CC[C@@H]32)cc1.O=C(O)C(F)(F)F.O=C(O)C(F)(F)F` was tested, and the “Percent Effect” value (30.3 µM, […]) was 43.4%.
With `Cc1cccc(CN2CCO[C@H]3[C@@H](OCc4ccncc4)CC[C@@H]32)n1.O=C(O)C(F)(F)F.O=C(O)C(F)(F)F.O=C(O)C(F)(F)F` the “Percent Effect” value (30.3 µM, […]) was 12.49%.
With `Fc1ccccc1CN1C[C@@H](OCc2ccncc2)[C@H]2OCCC[C@H]21.O=C(O)C(F)(F)F.O=C(O)C(F)(F)F` the “Percent Effect” value (30 µM, 30.03 µM) was 54.27%.
`Fc1ccccc1CN1C[C@H](OCC2CCOCC2)[C@H]2OCCC[C@H]21.O=C(O)C(F)(F)F` was tested, and the “Percent Effect” value (30.3 µM, […]) was -19.24%.
With `COc1ccc(CN2CCO[C@H]3[C@H](OCc4ccncc4)CC[C@@H]32)cc1.O=C(O)C(F)(F)F.O=C(O)C(F)(F)F` the “Percent Effect” value (30.3 µM, […]) was 60.6%.
For `CN(C)C(=O)CO[C@@H]1CN(Cc2ccccc2F)[C@@H]2CCCO[C@@H]21.O=C(O)C(F)(F)F`, the “Percent Effect” value (30.3 µM, […]) was 10.19%.
